# Measurements taken from paper PMC11062922 (Nature Chemical Biology, 2023).
# Where two headings read alike, the source gives them in different places.
# What was measured:
# Set-up in all cases: species or system human, MV4-11 + K-562 + COLO205 + SK-N-BE2 + OVCAR-8
# ADRBK1 = settings: read-out: apparent Kd, n = 1
# CAMK4 = settings: read-out: apparent Kd, n = 1
# CDK6 = settings: read-out: apparent Kd; compound concentrations:100 nM and 1000 nM (sheet 'Samples'); n = 1
# FLT3 = settings: read-out: apparent Kd; compound concentrations:100 nM and 1000 nM (sheet 'Samples'); n = 1
# MAP2K1 = settings: read-out: apparent Kd, n = 1
# NNT = settings: read-out: apparent Kd, n = 1
# NQO1 = settings: read-out: apparent Kd, n = 1
# ADK = settings: read-out: apparent Kd; compound concentrations: 100 nM and 1000 nM (sheet 'Samples'), CATDS: 1; n = 1
# AKT1 = settings: read-out: apparent Kd; compound concentrations: 100 nM and 1000 nM (sheet 'Samples'), CATDS: 4.3697981842120898E-2; n = 1
# AKT2 = settings: read-out: apparent Kd, n = 1
# CSNK1A1 = settings: read-out: apparent Kd; compound concentrations: 100 nM and 1000 nM (sheet 'Samples'), CATDS: 3.77728763052241E-2; n = 1
# EPHA7 = settings: read-out: apparent Kd; compound concentrations: 100 nM and 1000 nM (sheet 'Samples'), CATDS: 3.8645316072732999E-2; n = 1
# ILK = settings: read-out: apparent Kd; compound concentrations: 100 nM and 1000 nM (sheet 'Samples'), CATDS: 0.14244785973502599; n = 1
# MAP2K2 = settings: read-out: apparent Kd, n = 1
# MAP2K4 = settings: read-out: apparent Kd; compound concentrations: 100 nM and 1000 nM (sheet 'Samples'), CATDS: 0.186744219541462; n = 1
# MCM5 = settings: read-out: apparent Kd; compound concentrations: 100 nM and 1000 nM (sheet 'Samples'), CATDS: 3.88707631057994E-2; n = 1
# MYLK3 = settings: read-out: apparent Kd; compound concentrations: 100 nM and 1000 nM (sheet 'Samples'), CATDS: 3.9755051907905598E-2; n = 1
# PRKCI = settings: read-out: apparent Kd; compound concentrations: 100 nM and 1000 nM (sheet 'Samples'), CATDS: 3.7397105483333901E-2; n = 1
# PYGL = settings: read-out: apparent Kd; compound concentrations: 100 nM and 1000 nM (sheet 'Samples'), CATDS: 3.7417156320033999E-2; n = 1
# RIOK2 = settings: read-out: apparent Kd, n = 1
# STK11 = settings: read-out: apparent Kd; compound concentrations: 100 nM and 1000 nM (sheet 'Samples'), CATDS: 4.1841672980442002E-2; n = 1
# STK26 = settings: read-out: apparent Kd, n = 1
# TP53RK = settings: read-out: apparent Kd, n = 1
# VDAC3 = settings: read-out: apparent Kd; compound concentrations: 100 nM and 1000 nM (sheet 'Samples'), CATDS: 3.7908226064931903E-2; n = 1
# ADCK5 = settings: read-out: apparent Kd; compound concentrations:100 nM and 1000 nM (sheet 'Samples'); n = 1
# CDK4 = settings: read-out: apparent Kd; compound concentrations:100 nM and 1000 nM (sheet 'Samples'); n = 1
# DDR1 = settings: read-out: apparent Kd; compound concentrations:100 nM and 1000 nM (sheet 'Samples'); n = 1
# [1] = compound concentrations:100 nM and 1000 nM (sheet 'Samples')
structure (smiles),measurement,setting,value
NS(=O)(=O)c1ccc(N/N=C2\C(=O)Nc3ccc(Cl)cc32)cc1 [GW280670X],potency estimated from few doses,ADRBK1; [1],1880 nM
same,potency estimated from few doses,CAMK4; [1],1330 nM
same,potency estimated from few doses,CDK6,2280 nM
same,potency estimated from few doses,FLT3,1090 nM
same,potency estimated from few doses,MAP2K1; [1],2000 nM
same,potency estimated from few doses,NNT; [1],1290 nM
same,potency estimated from few doses,NQO1; [1],1850 nM
O=C(Nc1n[nH]c2nc(-c3ccco3)c(Br)cc12)C1CC1 [SB-739452],potency estimated from few doses,ADK,1720 nM
COc1cc2ncn(-c3cc(OCc4ccccc4C(F)(F)F)c(C(C)=O)s3)c2cc1OC [GSK1030059A],potency estimated from few doses,"ADRBK1; compound concentrations: 100 nM and 1000 nM (sheet 'Samples'), CATDS: 0.14381840818805",132 nM
same,potency estimated from few doses,AKT1,1300 nM
same,potency estimated from few doses,"AKT2; compound concentrations: 100 nM and 1000 nM (sheet 'Samples'), CATDS: 4.5438239597783502E-2",1180 nM
same,potency estimated from few doses,"CAMK4; compound concentrations: 100 nM and 1000 nM (sheet 'Samples'), CATDS: 3.6966464107036197E-2",2080 nM
same,potency estimated from few doses,CSNK1A1,1950 nM
same,potency estimated from few doses,EPHA7,1820 nM
same,potency estimated from few doses,ILK,134 nM
same,potency estimated from few doses,"MAP2K1; compound concentrations: 100 nM and 1000 nM (sheet 'Samples'), CATDS: 0.14670729977766001",128 nM
same,potency estimated from few doses,"MAP2K2; compound concentrations: 100 nM and 1000 nM (sheet 'Samples'), CATDS: 4.5160118472274198E-2",1190 nM
same,potency estimated from few doses,MAP2K4,89.5 nM
same,potency estimated from few doses,MCM5,1790 nM
same,potency estimated from few doses,MYLK3,1670 nM
same,potency estimated from few doses,"NNT; compound concentrations: 100 nM and 1000 nM (sheet 'Samples'), CATDS: 5.0059398656859502E-2",933 nM
same,potency estimated from few doses,"NQO1; compound concentrations: 100 nM and 1000 nM (sheet 'Samples'), CATDS: 4.7880082762824801E-2",1040 nM
same,potency estimated from few doses,PRKCI,2010 nM
same,potency estimated from few doses,PYGL,2000 nM
same,potency estimated from few doses,"RIOK2; compound concentrations: 100 nM and 1000 nM (sheet 'Samples'), CATDS: 4.6117723123063198E-2",1130 nM
same,potency estimated from few doses,STK11,1450 nM
same,potency estimated from few doses,"STK26; compound concentrations: 100 nM and 1000 nM (sheet 'Samples'), CATDS: 3.6848584126752397E-2",2100 nM
same,potency estimated from few doses,"TP53RK; compound concentrations: 100 nM and 1000 nM (sheet 'Samples'), CATDS: 4.1477973818590801E-2",1490 nM
same,potency estimated from few doses,VDAC3,1930 nM
COC(=O)Nc1nc2ccc(Oc3ccc(NC(=O)Nc4cc(C(F)(F)F)ccc4F)cc3)cc2n1C.Cl [GW692089A],potency estimated from few doses,ADCK5,1770 nM
same,potency estimated from few doses,ADRBK1; [1],1500 nM
same,potency estimated from few doses,AKT2; [1],2410 nM
same,potency estimated from few doses,CDK4,2200 nM
same,potency estimated from few doses,CDK6,2300 nM
same,potency estimated from few doses,DDR1,1030 nM
same,potency estimated from few doses,MAP2K2; [1],2020 nM
same,potency estimated from few doses,NNT; [1],1910 nM
same,potency estimated from few doses,NQO1; [1],1810 nM
same,potency estimated from few doses,RIOK2; [1],2170 nM
same,potency estimated from few doses,STK26; [1],1760 nM
same,potency estimated from few doses,TP53RK; [1],1400 nM
